# Assay results taken from PubChem BioAssay AID778 (Sanford-Burnham Center for Chemical Genomics, 2007).
# In all, about 96,000 compounds went through this assay and about 20,000 (21%) were called active.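 How the source made its calls: active means CYP2C19 inhibition above a set limit at 5 µM in the primary screen (cut at about 50% in these data); inactive means the rest.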 The list is a sample of the results.
# Target: Cytochrome P450 2C19 (Homo sapiens) (UniProt P33261)
# Assay: blockers of cytochrome P450 2C19 activity – biochemical, luminescence, ADME assay, primary screen (AID 778);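 further: plate controls were negative control wells for no effect and 2.5 mM tranylcypromine positive control for full effect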
# Conditions: CYP2C19 Supersomes, luciferin-H EGE luminescence, 30 min; at 5 µM; hits give high values
# Chain of Cytochrome P450 2C19 (Homo sapiens) (P33261 whole entry, looked up): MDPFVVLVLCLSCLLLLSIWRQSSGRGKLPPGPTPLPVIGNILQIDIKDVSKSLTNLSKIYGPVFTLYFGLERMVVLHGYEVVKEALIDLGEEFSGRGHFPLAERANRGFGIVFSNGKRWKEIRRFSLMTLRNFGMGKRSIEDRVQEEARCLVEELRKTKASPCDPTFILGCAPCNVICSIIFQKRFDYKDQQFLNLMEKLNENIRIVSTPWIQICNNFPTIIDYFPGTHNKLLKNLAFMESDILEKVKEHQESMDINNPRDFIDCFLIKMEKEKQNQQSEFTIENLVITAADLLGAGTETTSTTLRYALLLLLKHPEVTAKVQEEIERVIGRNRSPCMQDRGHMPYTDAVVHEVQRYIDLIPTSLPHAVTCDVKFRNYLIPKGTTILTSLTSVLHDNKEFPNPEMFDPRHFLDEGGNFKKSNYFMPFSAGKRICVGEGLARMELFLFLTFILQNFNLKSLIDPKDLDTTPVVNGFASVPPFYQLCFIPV
row,Compound,inhibition
1,COc1ccc(CCNC(=O)c2cc3sccc3n2C)cc1OC,50.9% (active)
2,CCOc1cc(C(=S)N2CCOCC2)ccc1O,12.3% (inactive)
3,O=C(C(NS(=O)(=O)c1cccc2nsnc12)c1ccccc1)N1CCN(c2ccccn2)CC1 (stereo not drawn),35.6% (inactive)
4,CCN(CC)CC(=O)Nc1nn(-c2ccccc2)nc1C(N)=O,-19.9% (inactive)
5,O=C(Cn1cc2c(n1)CCCCC2)NCCN1CCOCC1,-10.3% (inactive)
6,Cc1cc(NC(=O)COC(=O)c2ccc(F)c(S(=O)(=O)N3CCOCC3)c2)no1,8.2% (inactive)
7,Cc1cccc(NC(=O)COc2ccc(Br)cc2C)n1,5% (inactive)
8,COc1cc(C2C(C(=O)c3ccc(C)o3)=C(O)C(=O)N2Cc2cccnc2)ccc1O (stereo not drawn),-12.6% (inactive)
9,Cc1csc(NC(=O)CN2CCCCCC2)n1,22.8% (inactive)
10,CCCCNC(=O)C1CCCNC1=O (stereo not drawn),-19% (inactive)
11,Cc1ccc(N2C(=O)C3C(c4ccccc4)(C2=O)C3(c2ccccc2)c2ccccc2)cc1 (stereo not drawn),8.1% (inactive)
12,Cc1ccc(-c2nnc(SC(C)C#N)n2N)cc1 (stereo not drawn),9% (inactive)
13,Cc1ccccc1OCC(=O)NCC(=O)OCC(=O)c1ccc2ccccc2c1,-2% (inactive)
14,O=C1NC(c2cc3c(cc2Cl)OCO3)Oc2ccccc21 (stereo not drawn),55.5% (active)
15,Nc1ncc(-c2cc3ccccc3oc2=O)s1,51.3% (active)
16,O=c1c(-c2ccc3c(c2)OCCO3)c(C(F)(F)F)oc2cc(O)cc(O)c12,25% (inactive)
17,C=C(Br)CN1CCN(CC(=C)Br)CC1,9.1% (inactive)
18,FC(F)(F)c1cc(C(F)(F)F)c2ccc(N3CCN(c4ccccc4)CC3)nc2n1,-3.4% (inactive)
19,COCCCNC(=O)CN1CCN(Cc2ccccc2Cl)C1=O,-10.8% (inactive)
20,CCN1CCN(C(c2cccnc2)c2cc(Cl)c3cccnc3c2O)CC1 (stereo not drawn),17.2% (inactive)
21,CS(=O)(=O)N(CC(=O)NCc1ccco1)c1ccc2c(c1)OCO2,59.5% (active)

row,Compound,inhibition
1,CSc1ccc(CCNC(=O)C2CCN(c3nnc(-n4cccc4)s3)CC2)cc1,28.8% (inactive)
2,C=C(C)CSc1nc(N)c2c3c(sc2n1)CCC3,60.4% (active)
3,CC(C)(C)n1nnc(CCc2nnn(C(C)(C)C)n2)n1,34.7% (inactive)
4,COc1ccc(CC(NC(C)=O)C(=O)NC2CCN(C(=O)Nc3ccc(C#N)cc3)CC2)cc1OC (stereo not drawn),32% (inactive)
5,O=C(/C=C/c1ccco1)Nc1cccc(-c2nc3ccccc3[nH]2)c1,47.9% (inactive)
6,CN(C)Cc1c(O)ccc2occ(C(O)c3ccccc3)c12 (stereo not drawn),70.5% (active)
7,CCN1CCN(Cc2c(O)ccc3c(=O)c(-c4ccc(OC)c(OC)c4)c(C(F)(F)F)oc23)CC1,12% (inactive)
8,COc1ccc(N2C(=O)CC(N3CCC(C(N)=O)CC3)C2=O)cc1 (stereo not drawn),-28.9% (inactive)
9,CCC(=O)Nc1ccc(C(=O)Nc2cccc(OC)c2)cc1,-0.7% (inactive)
10,COCCN1Cc2cccc(C(=O)Nc3ccccc3OC)c2C1=O,34.9% (inactive)
11,CCc1ccc(NC(=O)CSc2nc3ccccc3c(=O)n2CCN2CCOCC2)cc1,34.4% (inactive)
12,c1coc(CNc2ncnc3ccccc23)c1,-3.8% (inactive)
13,O=C(O)c1ccc(-n2cccc2)cc1O,5.6% (inactive)
14,O=C(CC1NCCNC1=O)Nc1ccc(Oc2ccccc2)cc1 (stereo not drawn),-0.6% (inactive)
15,O=C(NCc1ccc(Cl)cc1)c1cc(=O)nc2sc(-c3ccccc3)nn12,4.6% (inactive)
16,CN1CCN(c2ccc(NC(=O)COc3ccc(Cl)cc3Cl)cc2)CC1,17.9% (inactive)
17,CCN(CC)Cc1cc(C(C)=O)ccc1O,-2.4% (inactive)
18,CCCCn1ccnc1C(=O)c1cccc(S(=O)(=O)N2c3ccccc3CC2C)c1 (stereo not drawn),83.1% (active)
19,CCOC(=O)N1CCN(C(=O)c2cc3c(-c4ccc(Cl)cc4)nn(C)c3s2)CC1,9.1% (inactive)
20,Cc1nnc(NCCO)c2ccccc12,7.5% (inactive)
21,CC(C)(CCl)C(=O)Nc1ccc(Sc2ccc(F)cc2)cc1,-1.4% (inactive)

row,Compound,inhibition
1,COc1ccc(Cl)cc1S(=O)(=O)N1CCN(CC(=O)C(C)(C)C)CC1,85.9% (active)
2,Cc1ccsc1CNn1cnnc1SCc1ccccc1F,83.4% (active)
3,Cn1c(CC(=O)Nc2ccccc2)nnc1SCC(=O)c1ccccc1,33.2% (inactive)
4,COC(=O)Nc1ccc(S(=O)(=O)N2CCN(CCN3C(=O)C4C5C=CC(C5)C4C3=O)CC2)cc1 (stereo not drawn),5.6% (inactive)
5,COC(=O)[C@@H](NC(=O)NCc1cccc(OC)c1)C(C)C,5.8% (inactive)
6,CCOC(=O)N1CCN(C(=O)c2cnc3n(c2=O)CCS3)CC1,-15.9% (inactive)
7,COCCN(CC(=O)Nc1ccccc1C)S(=O)(=O)c1ccc(S(=O)(=O)N2CCCC2)cc1,5.4% (inactive)
8,Nc1ccc(-c2sc(N)nc2-c2ccccc2)cc1,61.8% (active)
9,C=C(C)Cn1c(N2CCCC2)nc2c1c(=O)[nH]c(=O)n2C,-8.1% (inactive)
10,O=C(O)c1ccc(F)c(S(=O)(=O)Nc2ccccc2)c1,7.1% (inactive)
11,O=C(NC1CCc2ccccc21)C12CN(Cc3ccccc3)CC1C(c1cccc([N+](=O)[O-])c1)=NO2 (stereo not drawn),14.2% (inactive)
12,CC/C(=N\O)C(C)(C)/[N+]([O-])=C/c1ccc(Br)cc1,5.2% (inactive)
13,CCN1CCCC1Cn1cnc2c([nH]c3cc(OC)ccc32)c1=O (stereo not drawn),-3.7% (inactive)
14,O=C(/C(=N\O)n1cncn1)c1ccc(Br)cc1Br,33.6% (inactive)
15,CCCCCCOC(=O)NCC(O)c1ccccc1 (stereo not drawn),23.3% (inactive)
16,COC(=O)CN(C(=S)Nc1ccc(Cl)cc1)C1CC(=O)N(c2ccc(OC)cc2)C1=O (stereo not drawn),69.3% (active)
17,CC(C)CC(=O)N=C1SC2CS(=O)(=O)CC2N1CCc1ccccc1 (stereo not drawn),39.3% (inactive)
18,C/C(=N\NS(=O)(=O)c1ccc(Br)cc1)c1cccs1,69.6% (active)
19,NC(=O)C1(N2CCCCC2)CCN(C(=O)c2ccc(C#Cc3ccccc3)o2)CC1,71% (active)
20,Cc1cccc(C)c1NC(=O)CCCSc1nnc(-c2ccco2)n1-c1ccccc1,23.1% (inactive)
21,COc1ccc(C(F)(F)F)cc1N/C=C\c1nnnn1-c1ccc(C)cc1,40.8% (inactive)
